Screening data deposited in PubChem by National Center for Advancing Translational Sciences (NCATS).
Rab9 promoter act = activates the Rab9 promoter; AID 485297; Potency, µM (doses to about 9.22 µM), usual class: activators; 2.8% of 320,000 active; Huh7 Rab9 promoter-luciferase reporter, luminescence, 24 h; note: nearly all actives have a fitted effect of over 60% in size
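Stable Rab9-luc Huh7, 1500 cells/well, 2 h settle; cmpd in DMSO, 24 h, 37 °C/5% CO2; luciferase reagent 10 min RT; luminescence.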
ELG1 genotoxic = induces genotoxicity in HEK293T cells with luciferase-tagged ELG1; HEK293T ELG1-luciferase reporter, luminescence, 16 h; Potency, µM (top dose mostly 46 µM), actives largely listed as activators; 1.3% of 330,000 active; AID 504466; note: nearly all actives have a fitted effect of over 60% in size
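16 hr compound incubation (37 °C, 5% CO2) of HEK293T cells carrying luciferase-tagged ELG1; luciferase then measured by ONE-Glo luminescence after 30 min at RT.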
NPC1 prom act = NPC1 promoter activation; Huh7 NPC1 promoter luciferase reporter, 24 h; Potency, µM (series often up to 9.22 µM), hits mostly activators; 2.4% of 320,000 active; note: nearly all actives have a fitted effect of over 60% in size
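Readout is luciferase luminescence, reflecting NPC1 promoter activation in stably transfected Huh7 cells after 24 h compound exposure at 37 °C in reduced-serum medium with 10% FBS.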
Luc counter = blocks Kinase-Glo luciferase, a counter-screen artifact | Kinase-Glo luciferase, ATP luminescence, 8 min | 0.28% of 200,000 active | Q27757 | AID 1379 | Potency, µM (highest dose often 38.3 µM), actives largely listed as inhibitors; note: nearly all actives have a fitted effect of over 60% in size
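Kinase-Glo luciferase light output from ATP and luciferin was measured with 10 uM ATP, within the enzyme's linear range. Buffer: 50 mM imidazole pH 7.2, 50 mM KCl, 7 mM MgCl2, 0.01% Tween 20, 0.05% BSA; luminescence read after 8 min at ambient temperature.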
SMN2 splice up = SMN2 splice variant enhancement; Potency, µM (doses to about 46.1 µM), usual class: activators; 2.8% of 210,000 active; HEK293 SMN2-luciferase splicing reporter, luminescence, 30-36 h; AID 1458; note: nearly all actives have a fitted effect of over 55% in size
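HEK293 cells carry an SMN2 minigene-luciferase reporter in which exon 7 inclusion puts luciferase in frame. Cells were seeded at 2000 cells/well, attached for 10-12 hours, then exposed to compounds for 30-36 hours at 37C before ONE-Glo luminescence.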
FLuc modulator = inhibits or activates purified firefly luciferase, miR-21 counter-screen | P08659 | purified FLuc, Km substrates, luminescence inhibition | Potency, µM (doses to about 57.5 µM), actives largely listed as inhibitors | 6.9% of 360,000 active; note: nearly all actives have a fitted effect of over 55% in size
Target sequence (P08659 whole entry, looked up): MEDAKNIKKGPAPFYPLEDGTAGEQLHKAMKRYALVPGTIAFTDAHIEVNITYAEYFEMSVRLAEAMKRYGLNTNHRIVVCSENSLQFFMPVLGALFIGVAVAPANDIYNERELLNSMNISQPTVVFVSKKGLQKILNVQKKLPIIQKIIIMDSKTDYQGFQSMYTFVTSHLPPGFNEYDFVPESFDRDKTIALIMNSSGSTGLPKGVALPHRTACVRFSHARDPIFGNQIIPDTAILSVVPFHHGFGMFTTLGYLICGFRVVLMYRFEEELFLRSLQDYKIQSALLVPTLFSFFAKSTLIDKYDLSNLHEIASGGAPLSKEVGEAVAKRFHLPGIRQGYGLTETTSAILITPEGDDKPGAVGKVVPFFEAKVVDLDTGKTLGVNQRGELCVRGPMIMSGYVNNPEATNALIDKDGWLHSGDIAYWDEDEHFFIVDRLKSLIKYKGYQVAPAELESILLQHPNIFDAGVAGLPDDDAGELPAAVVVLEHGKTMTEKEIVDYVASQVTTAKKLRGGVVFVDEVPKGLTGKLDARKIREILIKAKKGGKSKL
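Purified P. pyralis luciferase, 10 nM final, with Km-level 10 uM D-luciferin and 10 uM ATP in 50 mM Tris acetate pH 7.5, 10 mM Mg acetate, 0.01% Tween-20, 0.05% BSA; 6-point qHTS titration about 60 µM downward; luminescence read.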
Numbers stand for hits; - = inactive; ? = inconclusive; . = no result shown; [ ] = dose if it differs, or a comment. Only some compounds are listed: those with a hit (about 7.4% of all), similar ones and a draw of the others. Calls come from the whole dose curve; as a rule, active = well fitted curve in the direction sought with a large enough effect; inconclusive = small, poorly fitted or top-dose-only effect, or another doubt; inactive = no such curve, though single readings can be large; an effect the other way counts as inactive or inconclusive.

SMILES	Rab9 promoter act	ELG1 genotoxic	NPC1 prom act	Luc counter	SMN2 splice up	FLuc modulator
O=C1Cc2c([nH]c3ccc(Br)cc23)-c2ccccc2N1	0.37µM	.	0.52µM	-	11µM	.
COc1ccc(CNC(=O)c2ccc(N3CCCC3)c(NC(=O)NCc3ccc(F)cc3)c2)cc1	.	.	.	.	.	-
CCOc1ccccc1NC(=O)Cn1cnc2c1c(=O)n(C)c(=O)n2C	.	.	.	.	-	-
Cc1ccc(N/N=C(\C#N)C(=N)N2CCOCC2)cc1	?	?	?	-	?	?
Cc1ccc(/C=N/Nc2nc3ccccc3s2)o1	?	0.82µM	?	-	2µM	0.85µM
COc1ccc(-c2nc(N/N=C(\C)c3ccc(O)cc3)c3ccccc3n2)cc1	-	-	-	.	.	1.69µM
Cc1ccccc1NC(=O)Nc1ccc2c(c1)OCO2	2.82µM	?	?	.	.	?
CCCCOc1ccc(C(=O)NCCc2sc(-c3cccc(F)c3)nc2C)cc1	.	.	.	.	.	-
O=C(/C=C/c1nc2ccccc2s1)N1CCCCCC1	2µM	?	3.2µM	-	.	15µM
Cc1cccc(-c2noc(Cc3ccc(Cl)cc3)n2)c1	?	18µM	-	-	?	?
COc1ccc(/C=C/C(=O)NC(=S)NNC(=O)c2cnccn2)cc1	-	?	-	.	.	17µM
Cc1ccc(NC(=O)N2C3CCCC2CC(NC(=O)C(C)(C)C)C3)cc1 (stereo not given)	-	-	-	.	.	-
N/C(=N\OC(=O)CCc1ccccc1)c1ccccc1Cl	-	?	-	-	-	24µM
Cc1cccc(/C(N)=N/OC(=O)c2ccc(F)cc2)c1	1.6µM	?	1µM	11µM	?	0.27µM
O=C(Cn1cnc2c(oc3ccccc32)c1=O)c1ccccc1	?	?	2.5µM	-	?	15µM
Cc1ccc(Cl)cc1N1CCN(Cc2nnc(-c3ccc4c(c3)OCO4)o2)CC1	.	.	.	.	-	-
Cc1ccc(C(=O)N/N=C\c2ccc3c(c2)OCO3)cn1	-	-	-	.	.	17µM
CCOC(=O)c1cnc2cc(-c3ccc(Cl)cc3)nn2c1N	1.3µM	?	1.1µM	-	?	?
CCN(CC)C(=O)C1CCC(CNS(=O)(=O)c2cccc3nsnc23)CC1 (stereo not given)	-	-	-	.	.	-
Cc1ccc(-c2nc3cccnc3s2)cc1NS(C)(=O)=O	?	?	?	.	.	13µM
CCCn1nc2cc(C(=O)NCc3ccc(C)cc3)ccc2c1OCC	-	-	-	-	-	-
O=C(NC(=S)NNC(=O)c1ccccc1O)c1ccccc1	-	-	-	.	.	24µM
O=C(Cn1c(=O)n(-c2ccccc2)c(=O)c2c3c(sc21)CCC3)c1ccc(Br)cc1	.	.	.	.	-	-
O=C(O)c1ccc(-c2nc(-c3ccc(Cl)cc3)cs2)cc1	0.316µM	-	?	-	4.47µM	0.953µM
CC(C)(C)c1csc(NC(=O)c2cccnc2)n1	-	-	-	.	.	?
SMILES	Rab9 promoter act	ELG1 genotoxic	NPC1 prom act	Luc counter	SMN2 splice up	FLuc modulator
Cc1ccc(N/C=C2\CCCCC2=O)c(C)c1	-	-	-	-	-	?
Cc1cc(NC(=O)Cc2ccccc2)no1	-	-	-	-	-	-
CCCC(=O)Nc1sc2c(c1C(=O)Nc1ccccn1)CCCC2	-	-	-	-	.	-
CC(=O)Nc1ccc(-c2csc(Nc3ccccn3)n2)cc1	0.45µM	?	0.5µM	.	.	?
CC1CCC/C(=N\NC(=O)Nc2ccccc2)C1 (stereo not given)	-	-	-	.	.	15.1µM
CC(=O)N1N=C(c2cccc(Cl)c2)OC1c1ccc(C(C)C)cc1 (stereo not given)	-	18µM	-	-	-	24µM
O=C1/C(=C/c2cccc(O)c2)SC(=S)N1CC1CCCO1 (stereo not given)	-	-	-	.	.	?
Cc1ccc(-c2cc(-c3ccccc3Cl)[nH]n2)c(O)c1	?	?	?	-	13µM	-[2.3 µM]
COC(=O)Cc1ccc(NC(=O)C(c2ccccc2)c2ccccc2)cc1	-	-	-	-	-	-
Cc1ccc(NC(=O)/C=C/C(=O)O)c([N+](=O)[O-])c1	-	-	-	-	-	-
COc1ccc(CNC(=O)C2CC(C)=CCC2C(=O)O)cc1 (stereo not given)	-[1.84 µM]	-	-	.	.	-
O=c1ccc(-c2ccc(S(=O)(=O)Nc3cccc(Br)c3)o2)n[nH]1	-	-	-	.	.	-
O=C(N/N=C/C1CC=CCC1)c1cc(Br)ccc1O (stereo not given)	-	-	-	-	-	13µM
CN1CCN(C(=O)C(N)Cc2ccccc2)CC1 (stereo not given)	-	-	-	-	-	-
Cc1cccc(C(=O)Nc2ccc(N3CCC(CCN4CCOCC4)CC3)c(C(=O)O)c2)c1	-	.	-	.	.	-
Clc1nssc1=Nc1ccc(Br)cc1	-	-	-	-	-	24µM
CC1CN=C(NC(=O)c2cccc([N+](=O)[O-])c2)S1 (stereo not given)	0.398µM	?	0.501µM	.	.	2.39µM
CO/N=C/c1ccc(Oc2ccc(C)cc2)nc1	-	-	-	-	-	17µM
CCOc1ccc(C(=O)Nc2nnc(SCc3cc(=O)c4cc(C)ccc4[nH]3)s2)cc1	.	.	.	.	.	-
COc1ccccc1NC(=O)C1=C(C)Nc2c(C(=O)Nc3ccc(F)cc3)cnn2C1c1cccc([N+](=O)[O-])c1 (stereo not given)	.	.	.	.	.	-
C/C(=N\Nc1ccc(C)c(Cl)c1)c1ccncc1	-	-	-	.	.	?
Cc1cccc(N(C)S(=O)(=O)c2nnc(NC(=O)C(C)Oc3ccccc3)s2)c1 (stereo not given)	.	.	.	.	.	4.78µM
Cc1ccc(Cl)cc1N1CCN(C(=O)c2ccc3c(c2)N(Cc2ccccc2F)C(=O)c2ccccc2S3=O)CC1 (stereo not given)	.	.	.	.	-	-
Cc1ccccc1-c1nc(-c2cccnc2)no1	?	?	?	-	?	11µM
C[C@@H](C(=O)Nc1nc2ccc(F)cc2s1)N1C(=O)C2CC=CCC2C1=O (stereo not given in full)	-	-	-	-	-	-
SMILES	Rab9 promoter act	ELG1 genotoxic	NPC1 prom act	Luc counter	SMN2 splice up	FLuc modulator
COCc1c(CCl)cnc(C)c1O	-	-	-	-	.	17µM
CCCCC(=O)Nc1cccc(C(=O)Nc2ccccc2C(=O)O)c1	-	-	-	-	.	16.9µM
COc1cc(-c2nc3ccc(C)cn3c2Nc2ccc3c(c2)OCCO3)ccc1O	-	-	-	-	?	21.3µM
COc1ccccc1CCC(=O)Nc1ccc2c(c1)CN(Cc1ccc(CO)o1)CC2	-	-	-	.	.	-
CC(=O)Cc1nsc(NC(=O)c2cc(-c3ccc(Cl)c(Cl)c3)oc2C)n1	-	-	-	-	-	-
CC(=O)c1cccc(NC(=O)c2csc3c2CCCCC3)c1	-	-	-	-	-	13µM
OCC1(CC2CCCCO2)CCN(Cc2cccc(O)c2)CC1 (stereo not given)	-	-	-	-	.	-
O=C(Oc1ccc2ccccc2c1Cl)N1CCCCCC1	0.56µM	?	1.1µM	-	13µM	1.1µM
CCc1ccccc1N(C)C(=O)c1cc2c(s1)-c1c(C)cccc1OC2	.	.	.	.	-	-
Cc1nc2ccccc2nc1N/N=C/c1ccc(O)cc1	-	?	-	.	.	8.49µM
CC(C)(C)CC(=O)Nc1ccc(Nc2ccccc2)cc1	3.2µM	-	-	-	-	12µM
CC(/C=N/NC(=O)c1ccccn1)=C\c1ccco1	1.4µM	?	1.4µM	.	.	3.8µM
